Test results: the supplement of paper PMC9023506
Where a name gives a salt, the structure may show the parent alone.

Each molecule was assayed on Danio rerio larvae (5 dpf) (assay: optomotor response to fast red moving lines, difference vs DMSO (percentage points (treated minus DMSO)); higher = more of the behaviour than the DMSO vehicle control). Details: 10 µM; exposure time: 3 h pre-incubation + 3 h imaging.
Experimental: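 5-dpf wild-type zebrafish larvae were imaged in 96-well plates. They were treated with 190 Tocris FDA-approved drugs at 10 µM (1 µl/ml DMSO) for 3 h before and 3 h during imaging at 28.5 °C, 48 larvae per drug. Automated image analysis gave % time moving and optomotor responses. Values are drug group mean minus DMSO vehicle mean (n=844), in percentage points, for 10 behaviours.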

Structure (SMILES) | optomotor response
NC(=O)N1c2ccccc2C=Cc2ccccc21 [Carbamazepine] | -9.08
CC1=Nc2ccc(Cl)cc2S(=O)(=O)N1 [Diazoxide] | -1.95
NC(=O)OCC(COC(N)=O)c1ccccc1 [Felbamate] | 8.45
CN1CCC[C@@H]1CCO[C@](C)(c1ccccc1)c1ccc(Cl)cc1 [Clemastine fumarate] | 13.4
Cn1cnc([N+](=O)[O-])c1Sc1ncnc2[nH]cnc12 [Azathioprine] | 9.79
CN/C(=N\CCSCc1nc[nH]c1C)NC#N [Cimetidine] | -7.27
Clc1ccc2nsnc2c1NC1=NCCN1 [Tizanidine hydrochloride] | 4.15
CN1CCC[C@@H]1Cc1c[nH]c2ccc(CCS(=O)(=O)c3ccccc3)cc12 [Eletriptan hydrobromide] | -9.58
CN1CC[C@@H](NC(=O)Nc2ccc(C#N)cc2)C[C@@H]1c1nc2ccccc2[nH]1 | -0.171
Nc1nc(Cl)nc2c1ncn2[C@@H]1O[C@H](CO)[C@@H](O)[C@@H]1F [Clofarabine] | -10.5
Nc1ncn([C@H]2C[C@H](O)[C@@H](CO)O2)c(=O)n1 [Decitabine] | 1.67
CCOc1cc(CC(=O)N[C@@H](CC(C)C)c2ccccc2N2CCCCC2)ccc1C(=O)O [Repaglinide] | -12.1
O=C(O)C[C@H](O)C[C@H](O)/C=C/c1c(C2CC2)nc2ccccc2c1-c1ccc(F)cc1 [Pitavastatin calcium] | 9.78
C#C[C@]1(O)CC[C@H]2[C@@H]3CCC4=CC(=O)CC[C@@H]4[C@H]3CC[C@@]21CC [Levonorgestrel] | 9.62
Cc1cc(C2CCCCC2)n(O)c(=O)c1 [Ciclopirox] | 3.21
C/C(O)=C(\C#N)C(=O)Nc1ccc(C(F)(F)F)cc1 [Teriflunomide] | -7.56
C[C@]12CCC(=O)C=C1CC[C@@H]1[C@@H]2[C@@H](O)C[C@@]2(C)[C@H]1CC[C@]2(O)C(=O)CO [Hydrocortisone] | -1.8
CCc1ccc(CCOc2ccc(CC3SC(=O)NC3=O)cc2)nc1 (stereo not given) [Pioglitazone hydrochloride] | -6.55
CN[C@H]1CC[C@@H](c2ccc(Cl)c(Cl)c2)c2ccccc21 [Sertraline hydrochloride] | -8.12
CC(=O)S[C@@H]1CC2=CC(=O)CC[C@]2(C)[C@H]2CC[C@@]3(C)[C@@H](CC[C@@]34CCC(=O)O4)[C@H]12 [Spironolactone] | -11.3

Structure (SMILES) | optomotor response
COc1ccccc1OCCNCC(O)COc1cccc2[nH]c3ccccc3c12 (stereo not given) [Carvedilol] | -10.6
CC(C)Nc1cccnc1N1CCN(C(=O)c2cc3cc(NS(C)(=O)=O)ccc3[nH]2)CC1 [Delavirdine mesylate] | -17
CC(C)c1ccc2oc3nc(N)c(C(=O)O)cc3c(=O)c2c1 [Amlexanox] | -1.36
COc1c(C)c2c(c(O)c1C/C=C(\C)CCC(=O)O)C(=O)OC2 [Mycophenolic acid] | 10.7
CC1(C)O[C@@H]2[C@@H](CO[C@@]3(COS(N)(=O)=O)OC(C)(C)O[C@@H]23)O1 [Topiramate] | -10.6
O=C(c1ccc(OCCN2CCCCC2)cc1)c1c(-c2ccc(O)cc2)sc2cc(O)ccc12 [Raloxifene hydrochloride] | -14.5
CCCCCCCN(CC)CCCC(O)c1ccc(NS(C)(=O)=O)cc1 (stereo not given) [Ibutilide hemifumarate] | 3.06
O=C(O)c1cc(/N=N/c2ccc(S(=O)(=O)Nc3ccccn3)cc2)ccc1O [Sulfasalazine] | -5.17
CC(C)COCC(CN(Cc1ccccc1)c1ccccc1)N1CCCC1 (stereo not given) [Bepridil hydrochloride] | 7.72
O=C(NCC1CCCCN1)c1cc(OCC(F)(F)F)ccc1OCC(F)(F)F (stereo not given) [Flecainide acetate] | 1.94
CC(C)N(CCCCOCC(=O)NS(C)(=O)=O)c1cnc(-c2ccccc2)c(-c2ccccc2)n1 [Selexipag] | -6.49
Cc1nc(Nc2ncc(C(=O)Nc3c(C)cccc3Cl)s2)cc(N2CCN(CCO)CC2)n1 [Dasatinib] | -12.1
COc1cccc2c1C(=O)c1c(O)c3c(c(O)c1C2=O)C[C@@](O)(C(=O)CO)C[C@@H]3O[C@H]1C[C@H](N)[C@H](O)[C@H](C)O1 [Doxorubicin hydrochloride] | 6.53
CCOC(=O)c1ncn2c1CN(C)C(=O)c1cc(F)ccc1-2 [Flumazenil] | 9.89
CNCc1ccc(-c2[nH]c3cc(F)cc4c3c2CCNC4=O)cc1 [Rucaparib camsylate] | 3.57
NS(=O)(=O)c1cc(C(=O)O)c(NCc2ccco2)cc1Cl [Furosemide] | 0.619
Cc1cc2c(s1)Nc1ccccc1N=C2N1CCN(C)CC1 [Olanzapine] | 9.42
O=c1n(CCCN2CCN(c3cccc(Cl)c3)CC2)nc2ccccn12 [Trazodone hydrochloride] | 5.34
Cc1c(-c2ccc(O)cc2)n(Cc2ccc(OCCN3CCCCCC3)cc2)c2ccc(O)cc12 [Bazedoxifene acetate] | 0.818
N#C[C@@H]1C[C@@H]2C[C@@H]2N1C(=O)[C@@H](N)C12CC3CC(CC(O)(C3)C1)C2 [Saxagliptin hydrochloride] | -7.58
